We go through 40 molecules from PubChem BioAssay (Tox21).

Calls of active or inactive are those of the source. Calls come from the whole dose curve.
% is set by controls: 0 for no effect and ±100 for the full control effect.

Chain of Thyrotropin-releasing hormone receptor (Homo sapiens) (P34981 whole entry, looked up): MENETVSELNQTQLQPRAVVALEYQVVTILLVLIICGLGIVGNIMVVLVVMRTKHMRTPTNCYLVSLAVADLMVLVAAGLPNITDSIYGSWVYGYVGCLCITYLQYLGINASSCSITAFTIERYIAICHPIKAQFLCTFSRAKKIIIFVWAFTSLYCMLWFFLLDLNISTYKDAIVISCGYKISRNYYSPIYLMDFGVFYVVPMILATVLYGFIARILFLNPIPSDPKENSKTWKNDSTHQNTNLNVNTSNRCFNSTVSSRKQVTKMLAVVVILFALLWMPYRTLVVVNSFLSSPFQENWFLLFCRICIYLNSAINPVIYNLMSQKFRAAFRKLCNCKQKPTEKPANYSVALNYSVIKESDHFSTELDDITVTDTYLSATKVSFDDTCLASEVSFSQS

For this experiment, the target named is Thyrotropin-releasing hormone receptor (Homo sapiens) (UniProt P34981). Description: qHTS assay to identify small molecule agonists of the thyrotropin-releasing hormone receptor (TRHR) signaling pathway (AID 1346891).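 Note: HEK293 cells expressing TRHR with calcium dye readout.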 To be noted: TRHR-HEK293 calcium fluorescence, agonist mode; series mostly up to 57.6 µM; activation: at the top concentration. The source says:
National Center for Advancing Translational Sciences [NCATS] NIH Chemical Genomics Center [NCGC] U.S. Environmental Protection Agency [EPA] National Institutes of Environmental Health Sciences [NIEHS] National Toxicology Program [NTP] Assay overview: Thyrotropin-releasing hormone (TRH) receptor (TRHR) is a G-protein-coupled receptor which binds the tripeptide thyrotropin releasing hormone. TRHR is found in the brain and, when bound by TRH, acts (through phospholipase C) to increase intracellular inositol trisphosphate. It plays a crucial role in the anterior pituitary where it controls the synthesis and secretion of thyroid stimulating hormone and prolactin. The TRHR-Hek293 assay is a cell-based assay, and it has the potential to screen G protein-coupled receptors. A compound/drug can either activate (agonist) or suppress (antagonist) GPCRs that can be monitored by levels of intracellular calcium. Using this assay, the Tox21 10K compound library was screened to identify potential TRHR agonists.
Assay Protocol Summary: The TRHR-Hek293 cells were dispensed at 1500cells/4uL/well in 1536-well black-clear bottom plates using a Multidrop dispenser. After the assay plates were incubated at a 37 C/5% CO2 incubator for 18 hours, 4 uL of Dye-Loading Solution was added to each well. The plates were incubated at 37 C for 2 hours. For agonist mode, 23 nL of compounds dissolved in DMSO, positive controls or DMSO only was transferred to the assay plate by a pin tool. The fluorescence intensity in the plates was measured using FDSS 7000EX kinetic plate reader for 3 min at 1 sec intervals. Each test compound was measured at 15 concentrations and in triplicates.
Background: In qHTS, concentration-response curves come from the screen itself.
With `CCCCCC=CCC=CCCCCCCCC(=O)OCC`, the “activation” value is -0.302% [at 26.5 µM] (inactive).

As to `C=CC(=C)CCCC(C)(C)OC(C)=O`, the “activation” value is 0.041% (inactive).

As for `CC#N`, the “activation” value was 5.81% (inactive).

In the case of `CCCOc1ccc(S(=O)(=O)N2CCN(CC)CC2)cc1-c1nc2c(CC)n(Cc3ccccn3)nc2c(=O)[nH]1`, the “activation” value is 0.36% (inactive).

For `CC(=N\O)/C(C)=N/O`, the “activation” value was -0.334% (inactive).

`CCc1c2c(nc3ccc(OC(=O)N4CCC(N5CCCCC5)CC4)cc13)-c1cc3c(c(=O)n1C2)COC(=O)[C@]3(O)CC`: the “activation” value was 0.447% [at 26.5 µM] (inactive).

For the molecule `O=C(CCCN1CCC(O)(c2ccc(Br)cc2)CC1)c1ccc(F)cc1`, the “activation” value was 5.2% [at 26.5 µM] (inactive).

As to `Cc1ccc(S(=O)(=O)NC2CCCCC2)cc1`, the “activation” value is 0.165% (inactive).

`CC(N)CN` (stereo not given): the “activation” value is -0.0704% (inactive).

As to `COc1cc2c(N3CCN(C(=O)Nc4ccc(OC(C)C)cc4)CC3)ncnc2cc1OCCCN1CCCCC1`, the “activation” value was -0.102% [at 26.5 µM] (inactive).

Regarding `C[C@]12CCC(=O)C=C1C=C[C@@H]1[C@@H]2CC[C@@]2(C)[C@H]1CC[C@@]21CCC(=O)O1`, the “activation” value is 0.609% [at 26.5 µM] (inactive).

Regarding `O=C(CS)OCCOC(=O)CS`, the “activation” value is -0.136% (inactive).

Consider `CCCCCCCCCCCC[N+](C)(C)CCCS(=O)(=O)[O-]`, for which the “activation” value was -0.0208% (inactive).

`CCCCCCCC/C=C\CCCCCCCC(=O)OC(CO)CO`: the “activation” value was -0.154% (inactive).

`O=C(N/N=C/c1ccc([N+](=O)[O-])o1)c1ccc(O)cc1`: the “activation” value is -0.762% [at 26.5 µM] (inactive).

As for `O=C(c1ccc(O)cc1)c1ccc(Cl)cc1`, the “activation” value was 2.27% (inactive).

Take `CC[C@@H]([C@H](C)O)n1ncn(-c2ccc(N3CCN(c4ccc(OC[C@@H]5CO[C@@](Cn6cncn6)(c6ccc(F)cc6F)C5)cc4)CC3)cc2)c1=O`: the “activation” value was 6.01% [at 26.5 µM] (inactive).

Turning to `CC(C)(C)C(=O)O`, the “activation” value was -0.0598% (inactive).

`Nc1nccs1`: the “activation” value is -0.0874% (inactive).

On to `CCC(=O)Oc1ccc(/C(CC)=C(\CC)c2ccc(OC(=O)CC)cc2)cc1`, for which the “activation” value is 0.114% (inactive).

In the case of `COc1ccc(C(=O)c2cccc(O)c2)c(OC)c1`, the “activation” value is -0.42% (inactive).

Consider `O=C(O)c1cccc(O)c1`, for which the “activation” value is -0.159% (inactive).

As to `CC(C)CCCCCOC(=O)CCCCC(=O)OCCCCCC(C)C`, the “activation” value is -0.0695% (inactive).

In the case of `CC(=O)Oc1ccc2c(c1)CC[C@@H]1[C@@H]2CC[C@]2(C)[C@@H](O)CC[C@@H]12`, the “activation” value was 0.0511% [at 26.5 µM] (inactive).

Regarding `CCCCC/C(=C\c1ccccc1)CO`, the “activation” value is 1.12% (inactive).

For `CCOCCn1c(C2CCN(CCc3ccc(C(C)(C)C(=O)O)cc3)CC2)nc2ccccc21`, the “activation” value was -0.407% [at 26.5 µM] (inactive).

For `C=CCNc1nc(NCC=C)nc(N2CCN(C(c3ccc(F)cc3)c3ccc(F)cc3)CC2)n1`, the “activation” value was -0.503% [at 26.5 µM] (inactive).

With `CCNC(=O)N1CCN(CCCC(c2ccc(F)cc2)c2ccc(F)cc2)CC1`, the “activation” value was 3.96% [at 26.5 µM] (inactive).

As to `CCCCCCCCCCCCCCC[C@H](O)[C@@H](N)CO`, the “activation” value is 2.02% [at 26.5 µM] (inactive).

Consider `c1cc[c]([Bi]([c]2ccccc2)[c]2ccccc2)cc1`, for which the “activation” value is 0.149% (inactive).

Consider `C[N+]1(C)CCC(=C(c2ccccc2)c2ccccc2)CC1`, for which the “activation” value is 1.03% [at 26.5 µM] (inactive).

For `COc1cc2[nH]c(=O)[nH]c(=O)c2cc1OC`, the “activation” value is -0.222% [at 26.5 µM] (inactive).

For `CN(C)CCOC1=Cc2ccccc2Sc2ccc(Cl)cc21`, the “activation” value was 15.6% [at 26.5 µM] (inactive).

Consider `CN1CCN(CCCN2c3ccccc3Sc3ccc(S(=O)(=O)N(C)C)cc32)CC1`, for which the “activation” value is 4.07% [at 26.5 µM] (inactive).

With `CCC(C)=O`, the “activation” value was -0.0328% (inactive).

For `CN1CCN(c2c(F)cc3c(=O)c(C(=O)O)cn4c3c2OCN4C)CC1`, the activation was 0.19% [at 11.8 µM] (inactive).

As to `NC(=O)Nc1ccc(Cl)c(Cl)c1`, the “activation” value is 0.219% (inactive).

Take `CCOC(=O)c1ccccc1OC`: the “activation” value was 2.36% (inactive).

For `CC(C)(C)C(=O)C(Oc1ccc(Cl)cc1)n1ccnc1` (stereo not given), the “activation” value was -0.224% [at 26.5 µM] (inactive).

Take `CCOC(=O)OCC`: the “activation” value is -0.104% (inactive).
